CYP2C19 act: activators of human cytochrome P450 2C19 | P33261 | recombinant CYP2C19, luciferin-H EGE luminescence; active compounds read high; 0 = fully inhibited enzyme, 1 = untreated enzyme | activation factor at 5 µM | 96,000 tested, under 10 active | AID 1025;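 active means activation factor of at least 2 at 5 µM in the primary screen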;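 further: 0 = wells with 2.5 mM tranylcypromine and 1 = vehicle-only wells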
CYP2C9 act: CYP2C9 (human) activation. recombinant CYP2C9, luciferin-H conversion, luminescence; active compounds read high; factor 1 = untreated enzyme, 0 = blocked. activation factor at 5 µM. 1.4% of 96,000 active;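 active means activation factor of 2 or more for CYP2C9 at a 5 µM dose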;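 further: 0 = sulfaphenazole-blocked wells and 1 = vehicle-only wells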
Target sequence (P11712 whole entry, looked up): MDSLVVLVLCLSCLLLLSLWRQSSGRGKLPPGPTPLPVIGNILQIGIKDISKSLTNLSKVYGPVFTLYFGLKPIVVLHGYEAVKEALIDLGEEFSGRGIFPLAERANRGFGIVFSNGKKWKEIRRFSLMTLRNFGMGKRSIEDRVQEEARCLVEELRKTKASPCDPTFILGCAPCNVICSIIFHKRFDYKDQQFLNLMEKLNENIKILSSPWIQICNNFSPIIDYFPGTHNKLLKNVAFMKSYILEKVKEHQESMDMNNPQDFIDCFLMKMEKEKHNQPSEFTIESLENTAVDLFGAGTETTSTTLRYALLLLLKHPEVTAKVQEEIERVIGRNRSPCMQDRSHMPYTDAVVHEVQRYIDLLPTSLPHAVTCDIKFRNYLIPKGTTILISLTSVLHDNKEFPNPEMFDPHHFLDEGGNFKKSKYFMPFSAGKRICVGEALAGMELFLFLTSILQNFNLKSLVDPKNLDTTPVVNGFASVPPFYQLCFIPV
PostGolgi ctrl: growth of the yeast control strain, post-Golgi counter-screen; efflux-deficient yeast background strain, growth absorbance A615, 16 h; inhibition, % at 10 µM; 5% of 98,000 active
CYP2C19 inhib: blocks human cytochrome P450 2C19; 21% of 96,000 active; P33261; inhibition, % at 5 µM; AID 778; CYP2C19 Supersomes, luciferin-H EGE luminescence, 30 min;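 active means CYP2C19 inhibition above a set limit at 5 µM in the primary screen, cut at about 50% in these data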;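 further: plate controls were negative control wells for no effect and 2.5 mM tranylcypromine positive control for full effect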
CYP2C9 inhib: inhibitors of human CYP2C9 | AID 777 | 20% of 96,000 active | inhibition, % at 5 µM | CYP2C9 Supersomes, luciferin-H conversion, luminescence;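 active means blocking of liver enzyme CYP2C9 beyond about 50% at 5 µM, limit read from the data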
PostGolgi yeast: growth inhibition of a yeast mutant, post-Golgi transport screen | AID 739 | 0.9% of 98,000 active | post-Golgi transport phenotypic cell assay | inhibition, % at 10 µM;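 further: yeast cells grown in 1536-well plates; yeast grown about 18 h at 30C before absorbance read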
* hit, by the source's call; . = not tested or not shown. This is a sample that favours compounds with a hit; in the whole collection about 32% have one here. Unless noted, no stated cut-off is given here; in the data, active means inhibition above about 30%; inactive means the rest.

SMILES	CYP2C19 act	CYP2C9 act	PostGolgi ctrl	CYP2C19 inhib	CYP2C9 inhib	PostGolgi yeast
O=C(Nc1nnc(-c2ccc3c(c2)CCCC3)o1)c1ccccc1Cl	1	1.2	28	-2	-16	88*
Cc1cc(NC(=O)Cn2c(C)nc3ccccc3c2=O)ccc1Br	0.6	0.4	25	38	60*	-3
CC(C)CNC(=O)c1ccc(Cl)c(Cl)c1	0.7	0.9	15	32	9	11
Cc1cccc(C)c1NC(=O)CSc1nnc(Cn2nnc(-c3ccccc3)n2)n1-c1ccccc1	0.3	0.1	10	74*	92*	3
Cn1c(COc2ccc(Cl)cc2)nnc1SCc1ncc(-c2ccccc2)o1	0.6	1.5	47*	45	-49	21
CC1=C(C(N)=O)C(c2ccncc2)n2nc(-c3ccccc3Cl)nc2N1 (configuration not stated)	0.8	0.9	6	22	6	-4
NCCc1nnc(SCc2ccccc2F)o1	0.6	0.7	3	44	29	0
FC(F)(F)c1ccccc1NC(=S)NN1CCOCC1	0.8	1.1	3	22	-10	1
O=C(NC(NNc1ccc([N+](=O)[O-])cc1)(C(F)(F)F)C(F)(F)F)c1ccc(Cl)cc1	0.9	0.5	58*	12	46	21
Cc1ccc(/C=N/n2c(C)nnc2C)s1	1	0.9	-3	1	13	-2
CCC(CC)C(=O)Nc1cccc(S(=O)(=O)c2cccc(NC(=O)C(CC)CC)c2)c1	0.9	0.9	3	11	8	4
CCCC(=O)N(Cc1cc2cc(C)ccc2[nH]c1=O)c1ccccc1OC	1	0.8	4	5	21	6
O=[N+]([O-])c1cccc(N=NN(CCO)c2cccc([N+](=O)[O-])c2)c1	1.1	0.8	1	-6	19	8
CC1=C(C)CS(=O)N(c2ccc(S(N)(=O)=O)cc2)C1 (configuration not stated)	0.6	2.4*	10	37	-142	1
Cc1nc(SCc2cccc(Oc3ccccc3)c2)n[nH]1	0.6	0.7	36*	40	26	0
COc1ccc(C(c2nnnn2C(C)(C)C)N2CCN(c3nc4ccccc4s3)CC2)cc1OC (configuration not stated)	0.4	0	8	56*	98*	3
COc1ccc(NC(=O)C2CCCN2S(=O)(=O)c2ccc3c(c2)CCC(=O)N3)cc1 (configuration not stated)	0.7	0.1	9	31	90*	2
C=CCC1(O)C(=O)N2C(=C1C(=O)N1CCOCC1)c1ccccc1CC2(C)C (configuration not stated)	0.9	0.9	7	5	11	2
Cc1ccc(CNc2nc3ccccc3s2)s1	0.5	0.6	6	51*	44	-5
COc1ccc(S(=O)(=O)Nc2c(C)ccc3nsnc23)cc1OC	0.3	1	4	69*	3	-11
CCOC(=O)c1oc2ccccc2c1CSc1nnc(-c2ccco2)o1	0.9	0.3	.	14	69*	.
Cc1nc2ccccc2n1CC(O)Cn1c(C(F)(F)F)nc2ccccc21 (configuration not stated)	0.7	0.3	18	33	72*	0
C=CCN(C(=O)CSc1nc2[nH]ncc2c(=O)n1-c1ccccc1OC)c1ccccc1	.	.	1	.	.	-3
O=P(Cc1nnco1)(c1ccccc1)c1ccccc1	0.9	0.8	-1	8	21	-4
CC(=O)Nc1nonc1NC(=O)CSc1ncn[nH]1	1	0.8	8	4	18	-1
SMILES	CYP2C19 act	CYP2C9 act	PostGolgi ctrl	CYP2C19 inhib	CYP2C9 inhib	PostGolgi yeast
COc1nc(Nc2ccc3c(c2)OCO3)nc(OC)n1	0.5	0.3	0	49	68*	-1
COc1ccc(C2=NN3C(C2)c2ccccc2OC32C(=O)N(C)c3ccccc32)cc1 (configuration not stated)	1	0.9	30*	5	15	4
Cc1ccc(Nc2nc(C(=O)N3CCC(C(=O)N4CCN(C)CC4)CC3)cs2)cc1	0.2	0.7	9	77*	30	-9
COc1ccc(-n2cnnc2SCC(=O)N2CCN(c3ccccc3)CC2)cc1	0.7	0.9	24	34	7	-4
CCOC(=O)Nc1nc2ccccc2s1	1.1	0.7	-5	-10	29	20
Cc1ccc(C(=O)Nc2ccccc2-c2ccccc2)cc1[N+](=O)[O-]	0.6	0.5	11	37	50*	1
CCc1ccc(N(CC(=O)NC2CCCCC2)S(=O)(=O)c2c(C)noc2C)cc1	1	1	1	2	2	0
Cc1ccc2nc3c(cc(C#N)c(=N)n3CC3CCCO3)c(=O)n2c1 (configuration not stated)	1	0.9	.	2	5	.
CC(=O)NC(CC(C)C)C(=O)NC(=O)NCc1ccccc1 (configuration not stated)	0.8	1.1	-3	20	-5	1
COc1ccc(C(=O)Oc2cccnc2)cc1	0.7	0.8	0	33	18	-4
CCN(CC)C(=O)CN(c1ccc(C)cc1)S(=O)(=O)c1ccc(SC)cc1	0.8	0.7	1	21	31	-6
Cc1ccc(NC(=O)CN(C)c2ccc(S(=O)(=O)N3CCN(C)CC3)cn2)cc1	0.7	0.4	5	29	56*	2
Cc1cc(NC(=O)Cn2nc(C(F)(F)F)c3c2CCC3)n(-c2ccccc2)n1	0.2	0.4	1	80*	62*	8
CCN1CCN(C(=O)C2CCN(Cc3cc(Cl)ccc3O)CC2)CC1	0.8	0.9	12	17	15	2
C[N+]1(CC(=O)OCCCc2ccccc2)CCOCC1	0.9	0.9	15	7	12	-13
Cc1nc2c(cnn2-c2ccccc2Cl)c(=O)n1-c1ccc(N2CCC(C)CC2)cc1	0.3	1.4	9	72*	-38	-10
Cc1ccc(Cn2ccc(NC(=O)c3cc(-c4cccs4)on3)n2)cc1	1	0.8	11	1	22	-2
Cc1nc(CS(=O)(=O)c2ccc(Cl)cc2)cc(N2CCOCC2)n1	0.2	0.5	-3	80*	53*	12
CN1CCn2c1nc(N1CCOCC1)nc2=O	1	0.9	-6	-4	8	-10
O=C(COC(=O)c1ccc(S(=O)(=O)N2CCCC2)cc1)NCc1ccc(F)cc1	0.8	0.7	6	23	26	-5
CCOC(=O)CSc1ncc(-c2ccccc2)nn1	0.3	0.5	14	70*	46	3
COc1ccc2oc(=O)c(-c3nnc(NCc4ccco4)s3)cc2c1	0.9	0.7	-3	10	30	40*

Compound activity as filed in PubChem BioAssay.
